High-throughput results (PubChem)
PAX8 reporter: inhibitors of PAX8-driven TPO luciferase reporter, primary screen, RMG-I cells, single concentration. inhibition, % at 12.6 µM. AID 652154, 2013. SteadyGlo, 24 h. 360,000 tested, 1.2% active;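 active means mean replicate inhibition at least 60% with every replicate also reaching 60%; inconclusive means only one of the two criteria is met; inactive means mean below 60% and not all replicates reaching 60%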;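 further: luciferase light reporting Pax8 driven TPO promoter activity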
Wnt bcat act: Wnt/beta-catenin pathway activators, primary screen, cell-based, plate reader, single point; Wnt/beta-catenin reporter cell assay, activator; activation, % at 9.35 µM; 300,000 tested, 1.2% active; in the data active means activation above about 30%, passing the limit was not always enough; inconclusive means no clear call, values can overlap the other calls
esBAF inh: Bmi1 luciferase reporter increase in mESCs, primary screen, esBAF inhibitor project, mouse ES cells, Bmi1 luciferase knock-in, single point | 24 h; 100% = twice the neutral-well signal | reporter increase, % at 12.5 µM | 350,000 tested, 2% active | AID 602393, 2012; in the data active means activation above about 40%; inconclusive means no clear call, values can overlap the other calls;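 further: a rise in the Bmi1 reporter signal indicates esBAF inhibition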
EWS-Fli inh: EWS/Fli-driven NR0B1 reporter inhibitors, primary screen, A673 cells, NR0B1 luciferase, luminescence, MLPCN library; viability-normalised; AID 651661, 2012; inhibition, % at 12.6 µM; 350,000 tested, 0.67% active;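 active means mean inhibition of at least 50% after viability correction, with every replicate also passing that limit; inconclusive means mean reaches 50% but only one of two replicates passes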;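 further: firefly luciferase signal divided by Alamar Blue viability fluorescence both relative to DMSO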
MITF TRPM1 inh: inhibitors of MITF-dependent TRPM1 promoter reporter, primary screen, cell-based, SK-MEL-5, single point, luciferase. AID 488899, 2010. inhibition, % at 12.5 µM. 330,000 tested, 0.83% active. SK-MEL-5 TRPM1 promoter luciferase, 24 h;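 active means mean inhibition across replicates of 60% or more, whatever share of single replicates reaches that level; inconclusive means some that reach 60%, reason not given; inactive means mean inhibition across replicates below 60%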
MITF TRPM1 HTS: activators of MITF-driven TRPM1 promoter reporter, primary screen, cell-based, SK-MEL-5, luciferase, single point; SK-MEL-5 TRPM1-promoter luciferase, 24 h; % of positive control, neutral wells = 0; activation, % at 12.5 µM; AID 588334, 2011; 300,000 tested, 0.75% active;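 active means mean activation of at least 80% with every replicate also reaching 80%; inconclusive means mean reaches 80% but some replicate falls short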
A number is an active result; . = inactive; ? = inconclusive; / = no result given. An excerpt weighted towards active compounds, which were near 4% of everything screened.

SMILES | PAX8 reporter | Wnt bcat act | esBAF inh | EWS-Fli inh | MITF TRPM1 inh | MITF TRPM1 HTS
COc1ccc(-c2ccc(C(=O)NCc3cccs3)c3occc23)c(C)c1 | . | . | 72 | . | / | /
CC(C)NC(=S)N/N=C/c1sc(N2CCCCC2)nc1-c1cccs1 | . | / | 67 | . | . | .
COc1cc(OC)cc(-c2noc(-c3csc([C@H]4C[C@H](O)[C@@H](CO)O4)n3)n2)c1 | . | 38.9 | 70.7 | . | / | /
COc1ccc(-n2c(-c3ccc(Br)cc3)c[n+]3c2CCCCC3)cc1 | 84 | . | / | . | . | .
O=C(C(Br)=Cc1ccccc1)c1ccccc1 | 86 | . | . | 58 | 94 | .
Cc1cccc(OCC(=O)Nc2ccc3c(c2)nc(CCN2CCN(c4ccccn4)CC2)n3C)c1 | 71.3 | . | . | / | . | .
O=C(NCC[C@H]1CC[C@@H](NC(=O)Nc2cc(F)ccc2F)[C@H](CO)O1)Nc1ccc(Cl)cc1 | . | / | . | . | / | /
CCCNC(=O)Nc1ccc2c(c1)C(=O)N(C)C[C@H](OC)[C@@H](C)CN(CCC(F)(F)F)[C@@H](C)CO2 | / | / | . | . | / | /
COc1ccc(Nc2nc(N)nc(CSC(=S)N3CCOCC3)n2)cc1 | . | . | 49 | . | . | .
CCCCC(=O)Nc1cc2nn(-c3ccc(OC)cc3)nc2cc1C | / | . | 41.5 | . | . | .
O=C1NC(=S)S/C1=C\C=C\c1ccc([N+](=O)[O-])o1 | . | . | / | 70 | 90 | .
CO[C@@H]1CN(C)C(=O)c2cc(NC(=O)Nc3c(C)noc3C)ccc2OC[C@@H](C)N(CC2CC2)C[C@@H]1C | . | / | . | . | / | /
CO[C@H]1CN(C)C(=O)c2cc(C#N)ccc2OC[C@H]2O[C@@H](CC[C@H]2OC)CCN(C)C(=O)[C@H]1C | . | / | . | . | / | /
COc1ccc(C2=CC(=O)CC(C)(C)C2=O)cc1 | . | . | / | . | / | /
CC(=NNc1cc(C)c2cc(C)ccc2n1)c1ccccn1 | 69 | . | / | . | / | /
CCOc1ccc(OCc2ccc(C(=O)N/N=C(\C)c3ccccn3)cc2)cc1 | . | . | / | . | . | .
NNC(=O)c1[nH]c2ccc(Cl)cc2c1-c1ccccc1 | 66.4 | . | / | . | . | .
COc1ccc(C(C)NC(=O)c2ccc([N+](=O)[O-])cc2)cc1OC (centres undefined) | . | . | / | . | . | .
C/C=C/c1ccc2c(c1)O[C@@H](CN(C)C(=O)Nc1cccc(F)c1)[C@H](C)CN([C@@H](C)CO)S2(=O)=O | . | / | . | . | / | /
COCCN1Cc2cc3cc(C)ccc3nc2SC1=Nc1ccc(OC)cc1 | . | . | / | . | . | .
CCCn1c(CN2CCN(C(=O)OCC)CC2)nc2cc(NC(=O)CC)ccc21 | . | . | . | 59.2 | . | .
Cc1ccc(-c2csc3ncnc(Sc4nnc(CN5CCCCCC5=O)o4)c23)cc1 | 111 | . | . | / | 85 | .
c1cncc(Nc2nc(-c3cccnc3)cs2)c1 | / | / | / | / | . | .
Cc1ccc(-c2nc3ccc(Cl)cn3c2Cc2cccc(Cl)c2)cc1 | . | 46 | 50 | . | / | /
Cc1cc(C)cc(NCc2cc(=O)oc3cc(-c4ccccc4)c(O)cc23)c1 | . | / | / | / | . | .
SMILES | PAX8 reporter | Wnt bcat act | esBAF inh | EWS-Fli inh | MITF TRPM1 inh | MITF TRPM1 HTS
COc1ccc(-n2cnc3sc(-c4ccccc4)cc3c2=O)cc1 | / | / | . | / | . | 124
Brc1ccc2oc3c(N4CCOCC4)ncnc3c2c1 | / | . | 48 | . | . | .
NC(=O)C1CC(=O)N(c2ccc(OCc3ccc(Cl)c(Cl)c3)cc2)C1 (centres undefined) | . | 54 | 51 | . | / | /
CO[C@H]1CN(C)C(=O)c2cc(NS(=O)(=O)c3ccccc3)ccc2OC[C@@H](C)N(C(=O)NC(C)C)C[C@H]1C | . | / | . | . | / | /
CC(C)(C)C(=O)Cn1ncc(N2CCOCC2)c(Cl)c1=O | . | . | . | . | / | /
O=C(O)/C=C\C(=O)Nc1ccccc1C#Cc1ccc(Br)cc1 | / | / | . | / | . | .
COc1ccccc1-c1cc(NC=O)c2ncc(-c3ccc(S(C)(=O)=O)cc3)n2c1 | 62.7 | . | . | . | / | /
Cc1cccc(N2CCN(C(=S)c3ccc4c(c3)OCO4)CC2)c1 | . | . | . | . | . | .
O=C(N/N=C/c1cc([N+](=O)[O-])ccc1N1CCNCC1)c1ccc([N+](=O)[O-])cc1 | / | / | . | / | 83.9 | .
Clc1nc2ccccc2cc1-c1nnn(-c2ccccc2Br)n1 | . | . | 41 | . | . | .
O=C1CCCCC1Sc1nnc(Nc2ccccc2)s1 (centres undefined) | . | . | 71 | . | . | .
CN(C(=O)CSc1ccc2c(c1)OCCO2)c1ccccc1 | . | . | 60 | . | . | .
CN(C)CC(=O)Nc1ccc2c(c1)[C@@H]1C[C@H](CC(=O)NCc3ccc4c(c3)OCO4)O[C@@H](CO)[C@@H]1O2 | . | / | . | . | / | /
